RMI-FANCM inh: inhibitors of human RMI core complex binding to FANCM MM2; 70,000 tested, 0.58% active; AID 1159607; Fluorescence polarization, RMI core complex with F-MM2 peptide; hits give low values; FP signal (polarization) at 33 µM; in the data active = FP signal below about 40
* hit, by the source's call. Shown is part of a subset that was picked to be rich in hits.

SMILES | RMI-FANCM inh
N/C(CCSc1ccc(Cl)cc1)=N/OC(=O)Nc1ccc(Cl)cc1 | 55
O=C(Cc1csc(SCc2ccc(Br)cc2)n1)NCc1cccs1 | 80
C/C(=N/OCC(=O)N=S(C)(=O)c1ccc(C)cc1)c1ccc(Cl)cc1 (stereo not drawn) | 47
CC12CCC(C(=O)N(c3cccc4ccccc34)C1=O)C2(C)C (stereo not drawn) | 59
COc1ccc(-c2csc3c(=O)n(Cc4ccccc4F)cnc23)cc1 | 66
O=C(c1ccc2nsnc2c1)N1CCN(C2c3ccccc3-c3ccccc32)CC1 | 55
N#CC(=C(O)c1ccc2c(c1)OCCO2)c1nc2ccccc2s1 | 79
CC(=O)Nc1cccc(C2=CC(c3cccc(Br)c3)n3ncnc3N2)c1 (stereo not drawn) | 5*
COc1ccc2nc(N(CC3CCCO3)C(=O)c3cc(C)no3)sc2c1 (stereo not drawn) | 73
CCCN1CCCc2cc(CCNC(=O)C(=O)NCC(C)C)ccc21 | 65
N=C(N)Sc1cnc2ccccc2n1 | 37*
Cc1cc(=O)[nH]c(-n2nc(C)cc2NC(=O)/C=C/c2ccc3c(c2)OCO3)n1 | 54
CC1(C)CC(=O)c2c(nc(SCC(=O)c3ccc(Cl)c(Cl)c3)c(C#N)c2-c2ccccc2)C1 | 131
COC(=O)c1ccc2c(c1)C(=O)/C(=C/c1ccccc1F)O2 | 14*
COC(=O)c1sccc1N/C=C(\C#N)C(=O)c1ccco1 | 59
O=C(NCCCc1ccccc1)C(=O)Nc1ccc(Cl)c(N2CCCS2(=O)=O)c1 | 66
Cc1onc(-c2ccccc2Cl)c1C(=O)Nc1ccc2c(c1)OCC(C)(C)C(=O)N2 | 66
Cc1nnc(-c2ccc(OCC(=O)Nc3cccc(C)c3C)cc2)o1 | 68
O=C(Nc1nnc(-c2cccnc2)o1)c1cccc(Br)c1 | 62
Cc1cc(N2CCCC2)n2nc(C(F)(F)F)c(-c3ccccc3)c2n1 | 62
O=C(NCCc1c[nH]c2ccccc12)C(=O)Nc1ccc(N2CCCS2(=O)=O)cc1 | 127
CCCS(=O)(=O)N1CCCc2ccc(NC(=O)c3cc4ccccc4oc3=O)cc21 | 59
COC(=O)c1ccc2nsnc2c1 | 61
O=C(Nc1ccc2c(c1)N(C(=O)C1CC1)CC2)c1ccccc1F | 65
COc1ccc2nc(-c3ccc(C)c(NC(=O)Cc4ccc(Cl)cc4)c3)cn2n1 | 109
SMILES | RMI-FANCM inh
COc1ccc(-c2cc(-c3ccc(C)c(C)c3)nc(SCC(=O)NCc3ccc4c(c3)OCO4)c2C#N)cc1OC | 104
COc1ccc(SCC(=O)Nc2ccc(F)cc2F)cc1 | 52
O=C(CCS(=O)(=O)c1ccc(F)cc1)Nc1nnc(-c2cccnc2)o1 | 57
Cn1c(/C=C(\C#N)c2nc3ccccc3s2)ccc1-c1cccc(Cl)c1 | 15*
O=C(c1ccccc1)c1ccc2c3c(cccc13)C(=O)N(c1ccc3c4c(cccc14)CC3)C2=O | 18*
CSc1nnc(Sc2ncc([N+](=O)[O-])s2)s1 | 2*
CSc1ccc2nc(Nc3nnc(-c4ccccc4Cl)o3)sc2c1 | 52
CN(C)CCN(C(=O)c1ccc(S(=O)(=O)N(C)c2ccccc2)cc1)c1nc2c(Cl)cccc2s1 | 81
CCNc1nc(SCc2ccc([N+](=O)[O-])cc2)nc2sc3c(c12)CCN(C)C3 | -31*
O=c1cc(-c2ccccc2)oc2cc(O)cc(O)c12 | 55
N/C(=N/NC(=O)c1cccc(C(F)(F)F)c1)c1cnccn1 | 55
O=C1OC(=O)c2c(Oc3ccccc3)cc3c4c(c(Oc5ccccc5)cc1c24)C(=O)OC3=O | 30*
CC(C)c1cc(NS(=O)(=O)c2ccccc2)c(O)c(C(C)C)c1 | 60
O=C(CCCN1C(=O)/C(=C2\SC(=S)N(CCCC(=O)Nc3cccc(C(=O)O)c3)C2=O)SC1=S)Nc1cccc(C(=O)O)c1 | 54
CCOc1ccc(CC(=O)NCCc2csc(C)n2)cc1 | 62
CN(CC(N)=O)S(=O)(=O)c1cccc2cnccc12 | 47
Cc1nc2ccccc2c(=O)n1-c1cccc(NS(=O)(=O)c2cccc([N+](=O)[O-])c2)c1 | 54
O=[N+]([O-])c1cccc(-c2nnc3c4cnn(-c5ccc(F)cc5)c4ncn23)c1 | 64
Cc1nc2ccc(NS(=O)(=O)Cc3ccccc3)cc2c(=O)n1-c1ccc(Cl)cc1 | 60
Fc1ccc2nc(Nc3nnc(-c4ccco4)o3)sc2c1 | 80
COc1ccc(C2c3sc(=O)[nH]c3SC3C4CC(C5C(=O)N(c6ccccc6)C(=O)C45)C23)cc1 (stereo not drawn) | 56
COC(=O)c1c(NC(=O)CN2CCCCCC2)sc2c1CCCC2 | 73
O=S(=O)(NCCc1ccccc1)c1cccc(Cl)c1 | 57
Oc1cc(O)c2c(c1)O[C@H](c1cc(O)c(O)c(O)c1)[C@H](O)[C@H]2c1c(O)cc(O)c2c1O[C@H](c1cc(O)c(O)c(O)c1)[C@H](O)[C@H]2c1c(O)cc(O)c2c1O[C@H](c1cc(O)c(O)c(O)c1)[C@H](O)C2 | -7*
CC(CNC1CCCCC1)OC(=O)c1ccccc1 (stereo not drawn) | 19*
SMILES | RMI-FANCM inh
CC(C)(C)c1ccc(-c2cc(=O)c3ccc(NC(=O)c4ccco4)cc3o2)cc1 | 58
CCOC(=O)CCc1c(C(=O)OCC)[nH]c2c1CC(=O)NC2 | 32*
C=CCOCC(O)CN1CCN(c2cccc(C(F)(F)F)c2)CC1 (stereo not drawn) | 65
O=C(NCCOc1ccc(-c2cccs2)nn1)NCc1ccccc1 | 72
COC(=O)/C(C#N)=C\c1cc([N+](=O)[O-])ccc1N1CCCC1 | 95
OCCN=Cc1cc(Cl)cc(Cl)c1O | 36
O=C(Nc1sc2ccccc2c(=O)c1-c1ccc2c(c1)OCO2)c1cccs1 | 64
O=C(Cc1ccc(-c2ccccc2)cc1)NCC(c1ccsc1)N1CCCC1 (stereo not drawn) | 62
CCOC(=O)c1c(C)oc2c1c(C=NC1CC(C)(C)NC(C)(C)C1)c(O)c1ccccc12 | 8*
COC(=O)/C(C#N)=C/c1ccc(SC)s1 | 32*
O=[N+]([O-])c1ccc(-c2nc(-c3cccc([N+](=O)[O-])c3)no2)cc1 | 54
COc1ccc(Cc2nnc(NC(=O)c3cc4ccccc4o3)o2)cc1 | 64
CCOC(=O)c1c(NC(=O)c2ccccc2S(=O)(=O)CC)sc2c1CCN(C(=O)OC)C2 | 55
Cc1nc(-n2nc(-c3ccco3)cc2NC(=O)COc2ccccc2F)[nH]c(=O)c1C | 41
COc1ccc(-c2cc(-c3ccccc3)nc(SCC(=O)NCC3CCCO3)c2C#N)cc1 (stereo not drawn) | 94
COc1cc(C)c(C)cc1S(=O)(=O)NCC(c1ccsc1)N1CCc2ccccc2C1 (stereo not drawn) | 78
